tim10-1 inh: tim10-1 yeast growth inhibition; S. cerevisiae tim10-1 ts strain growth, BacTiter-Glo, 24 h; actives 2.2% (n = 330,000); inhibition, % at 20 µM; AID 463190;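 active = inhibition of at least 40%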;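 also: mutant grown at 25 °C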
TIM10 inh: inhibits growth of TIM10 yeast strain; S. cerevisiae TIM10 strain growth, BacTiter-Glo luminescence, 24 h; inhibition, % at 10 µM; actives 1.4% (n = 330,000); AID 463195;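 active = inhibition of 40% or more at the single tested concentration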;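 also: wild-type TIM10 isogenic control strain grown at permissive 25 °C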
PfHsp90 yeast 2: reduces growth (ATP signal) of yeast expressing P. falciparum Hsp90. actives 0.32% (n = 310,000). S. cerevisiae expressing PfHsp90, BacTiter-Glo ATP, 48 h; yeast lacking PDR1 and PDR3 efflux regulators. inhibition, % at 9.4 µM;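 active = every replicate shows inhibition above about 80%, whatever the replicate mean, limit read from the data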
tim23-1 inh: inhibits growth of tim23-1 mutant yeast. S. cerevisiae tim23-1 growth, BacTiter-Glo luminescence, 24 h. inhibition, % at 20 µM. actives 1.3% (n = 330,000);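 active = growth inhibition of the mutant yeast at or above 50%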;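 also: temperature-sensitive mutant grown at 25 °C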
NALP1 yeast inh: inhibitors of NALP1 inflammasome in yeast; S. cerevisiae NALP1/ASC/caspase-1 growth, X-gal OD620, 72 h; inhibition, % at 10 µM; actives 0.61% (n = 280,000); in the data active = inhibition mostly above about 24%, no sharp cut-off; inactive = mostly below about 32%
NLRP3 yeast inh: blocks the NALP3 inflammasome reconstituted in yeast | Yeast reconstituted NLRP3/ASC/caspase-1, beta-gal luminescence, 24 h | inhibition, % at 10 µM | actives 0.39% (n = 330,000);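 active = inhibition of 50% or more; inactive = inhibition below 50%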
tim23-1 conf: confirmation of tim23-1 mutant yeast growth inhibitors; shares compounds with tim23-1 inh; S. cerevisiae tim23-1 growth, BacTiter-Glo luminescence, 24 h; inhibition, % at 20 µM; actives 83% (n = 4,400);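 active = inhibition above about 39% in either of two replicate wells at 20 µM, limit read from the data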;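 also: temperature-sensitive tim23-1 mutant grown at 25 °C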
Numbers stand for hits; - = inactive; . = no result shown. Sampled rows, rich in hits. Any-hit rate of the full collection: about 4.1%.

SMILES	tim10-1 inh	TIM10 inh	PfHsp90 yeast 2	tim23-1 inh	NALP1 yeast inh	NLRP3 yeast inh	tim23-1 conf
CCOc1ccc(Nc2nc3ccccc3n2C)cc1	-	-	-	-	.	-	.
CCOc1ccc(CNC(=O)CCC(=O)n2nc(C)c3ccccc32)cc1	-	-	-	-	-	-	.
Clc1cccc(Cl)c1C1Nc2cccc3cccc(c23)N1	-	-	-	53	-	-	75
COc1ccc(CCN(/C=C2\Sc3ccccc3C2=O)C(C)=O)cc1OC	-	-	.	50	-	-	52
Cc1nc(SCc2nc3ccc(C(F)(F)F)cc3[nH]2)c2oc3ccccc3c2n1	-	-	-	57	.	-	49
COc1ccccc1C(=O)Nc1cccc(S(=O)(=O)N2CCCC2)c1	-	-	-	97.8	-	-	-
COc1ccccc1N1CCN(C2CCCN(S(=O)(=O)c3ccccc3)C2)CC1 (stereo not given)	-	-	-	-	-	-	.
Cc1ccc(NC(=O)C2CCCC2)cc1S(=O)(=O)N1CCOCC1	-	-	-	-	.	-	.
CC(OC(=O)CCc1ccccc1)C(=O)Nc1ncc(Cl)cc1Cl (stereo not given)	-	-	-	-	-	-	.
Cc1nnc(C)n1/N=C/c1ccc(O)cc1	-	-	-	-	-	-	.
O=C(NCCc1ccc(F)cc1)NC12CC3CC(CC(C3)C1)C2	-	-	-	-	-	-	.
CCOc1ccc2ccccc2c1C(=O)NCC(c1ccc(N(C)C)cc1)N(C)C (stereo not given)	-	-	-	-	-	-	.
Oc1c(Br)cc(Br)cc1CNc1ccc(F)cc1	-	-	-	-	-	-	.
Cc1nc(SCc2nc3cc(Cl)c(F)cc3[nH]2)c2oc3ccccc3c2n1	-	-	-	56	.	-	50
COc1cc(CNc2ccc(O)cc2)cc(Br)c1OCc1ccccc1	-	-	-	50.4	-	-	55.2
COc1ccccc1C(=O)COC(=O)Cc1ccccc1F	-	-	-	52	.	-	54
Cc1nc2ccc(S(=O)(=O)Nc3cccc(-c4nc5cccnc5s4)c3C)cc2s1	-	-	-	-	-	-	.
COCCn1c(SCC(=O)Nc2cccc(C)c2)nnc1C(C)C	-	-	-	50	-	-	-
Cc1nc2nc(SCc3ccccc3)[nH]n2c(=O)c1C	.	.	-	.	-	.	.
CC(C)(C)c1ccc(/C=C(\C#N)C(=O)Nc2ccccn2)cc1	-	-	-	54.7	-	-	60.6
O=C(Nc1cc(-c2ccccc2)[nH]n1)c1ccccc1	-	-	-	52	.	-	56
O=C(Nc1ccccc1)N1N=CCC1c1ccccc1 (stereo not given)	-	-	-	-	-	-	.
CC1N(C(=O)N2CCOCC2)CCN1S(=O)(=O)c1cccc(C(F)(F)F)c1 (stereo not given)	-	-	-	-	-	-	.
NC(=O)c1ccc(N=Cc2c(O)ccc3ccccc23)cc1	-	-	-	57	.	-	45
O=C(Nc1ccc(NC(=O)c2cccs2)cc1)c1ccc(Br)o1	-	-	.	-	-	-	.
SMILES	tim10-1 inh	TIM10 inh	PfHsp90 yeast 2	tim23-1 inh	NALP1 yeast inh	NLRP3 yeast inh	tim23-1 conf
O=c1oc(-c2cccs2)nc2ccc(Br)cc12	-	-	-	67.0	-	-	-
Cc1c(NC(=O)/C(C#N)=C/c2ccc(-c3cc(Cl)ccc3Cl)o2)c(=O)n(-c2ccccc2)n1C	-	-	-	-	-	-	.
CCCc1nn(-c2ccccc2)c2c1C(c1cccs1)C(C#N)=C(N)O2 (stereo not given)	-	-	-	51	-	-	44
COc1cccc(-c2sc3ccccc3c2-c2ccc(OCCN3CCCCC3)cc2)c1	-	-	-	70	.	-	-
COc1ccc(NC(=O)c2cccs2)cn1	-	-	-	51.6	-	-	48.0
CC(C)CN1Cc2ccccc2Oc2cc(Br)ccc2S1(=O)=O	-	-	-	50.9	.	.	-
O=C(c1ccc(Cl)cc1)c1cnc(-c2ccccc2)s1	.	.	-	.	-	.	.
O=C(/C=C/c1ccccc1O)c1ccccc1	.	.	-	.	.	.	.
Cn1c(=O)c2c(O)c(C=NCc3ccccc3)c(=O)n(C)c2n(C)c1=O	-	-	.	-	-	-	.
C=CCc1c(C)nc(SC)nc1Nc1ccc(C(C)=O)cc1	-	-	-	50	-	-	45
COc1ccc(OC)c(NC(=O)c2csc(Cl)c2OC)c1	-	-	-	59	-	-	44
CC1(c2ccc3c(c2)OCCCO3)NC(=O)N(CC(=O)Nc2cccc(C#N)c2)C1=O (stereo not given)	-	-	-	-	.	-	.
ClC(Cl)(Cl)c1nc2ccccc2n2nncc12	-	-	-	54	37	-	-
COc1ccc(C)cc1NC(=O)CNc1ccccc1CN(C)C1CCCCC1	-	-	-	-	-	-	.
O=C(Nc1ccc(-c2noc(CCc3ccccc3)n2)cc1)c1ccco1	-	-	-	55	.	-	61
O=Cc1cccnc1SCc1ccccc1	-	-	-	57.2	.	-	61.3
COc1ccc(NC(=O)C2=CC(c3cccs3)=NS(=O)(=O)N2C)cc1	-	-	-	-	-	-	.
N#C/C(=C\c1ccccc1)C(=O)Nc1cccnc1	-	-	-	50.3	-	-	50.4
O=C(O)c1cc(S(=O)(=O)N2CCCCC2)ccc1N1CCCCC1	-	-	-	-	.	-	.
Cc1ccc(C)c(S(=O)(=O)Nc2ccc(-n3cnnn3)cc2)c1	-	-	.	-	.	-	.
O=C(NC(=S)Nc1ccc(F)c(Cl)c1)C1CC1	-	-	-	54.1	-	-	-
C=C(C(=O)Nc1ccccc1)c1ccc(C)cc1	-	-	-	-	.	-	.
Oc1ccc(-c2nccc(-c3cccs3)n2)cc1	-	-	.	56.7	-	-	57.5
Cc1ccc(NC(=O)Nc2c(C)n(C)n(-c3ccccc3)c2=O)cc1	-	-	-	94	-	-	-
O=C(Nc1ccc(-c2nc3ncccc3o2)cc1)c1ccc([N+](=O)[O-])o1	-	-	-	65	-	-	83
COc1cccc(NS(=O)(=O)c2ccc(-n3cccn3)cc2)c1	-	-	-	-	-	-	.
CC(C)Cn1cnc2c(c(-c3ccccc3)c(-c3ccccc3)n2Cc2ccco2)c1=N	-	-	-	76	-	-	41
CCOc1ccc2c3c(c(=O)oc2c1OCC)CCCC3	-	-	.	52	-	-	39
CCOC(OCC)c1nc(N)[nH]c(=O)c1CCCCc1ccccc1	.	.	-	.	.	.	.
